# Results from publication PMC12136788.
# Substitutions are numbered along the chain they refer to. The full ranking holds about 24,000 sequences; the median of “enrichment r” is about 0.99, and the highest 2% start at about 3.7. For the sample, the highest values were picked, then their nearest neighbours and some sequences at random.
# T1: UNK ZnF1-3 (human, UniProt Q9C0B0 31-174)
# T1 sequence: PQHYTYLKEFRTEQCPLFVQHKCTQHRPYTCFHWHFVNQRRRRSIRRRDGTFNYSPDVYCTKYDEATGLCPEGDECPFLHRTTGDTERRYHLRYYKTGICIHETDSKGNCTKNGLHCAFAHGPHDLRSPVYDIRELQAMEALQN
# B1: chr11:86532819:86532820:-_ENSMUSG00000047126_ENSMUST00000103186|perfect_dup|FALSE|FALSE (ssRNA)
# RNA: GGGAGUUCUACAGUCCGACGAUCCAUGGCUCUGAGACAUUCUAGGGAGUCUUCUACUGAUAAGGAACCAAAGUAGUUGACUAACCACUCAGGGUUAAGAAGAUGGGUGUGAACCACUGCACGUUUUAUAUCAUAUAAAUCAGUCAACAGAGGAUUGAGCAUCA
# B2: chr1:39494564:39494565:+_ENSG00000168653_ENST00000372967|hu_hu|hu_hu_hu_mus_True|18_38 (ssRNA)
# RNA: GGGAGUUCUACAGUCCGACGAUCAUGCAUUCGCCUCAUCGUUUUGUACCGAAGCAAGCACUCUUCGAAGUCAUCGAACUCUAUCUUGCACUCCUUUUCUGCCCGAGUCCCACCGAUUCCAUGUGCACACUCUAUCCACUCUUUCAACAGAGGAUUGAGCAUCA
# B3: chr14:89338683:89338684:+_ENSG00000165533_ENST00000346301|hu_hu|hu_hu_hu_mus_False|48_58 (ssRNA)
# RNA: GGGAGUUCUACAGUCCGACGAUCGUGGUUGUUGUGGACCAGGGCCAGCCUGAAGCAUUGGUGGGCCAAGUUUGUAUCUCCUAUUCCCACAGCUACAUGCCCCAGGUUGUACCAGACAUCAGCUGCCUCUUCUUCAUUUUCAGCCAACAGAGGAUUGAGCAUCA
# B4: chr11:6247107:6247108:+_ENSMUSG00000020456_ENSMUST00000003461|mus_mus|motif|central (ssRNA)
# RNA: GGGAGUUCUACAGUCCGACGAUCAAACAUAGGUUCGUCCAUCUCAUUGUGGCCAUUUCGUCGAUAACACACCAGAUCAACGGCAACAUCCUUGUGGAAGGUGUUUCUCCACUCAGCUGCCACCUUGCAUACAUACAUGACAGCCAACAGAGGAUUGAGCAUCA
# B5: chrX:41029285:41029286:+_ENSG00000124486_ENST00000378308|hu_hu|FALSE|FALSE (ssRNA)
# RNA: GGGAGUUCUACAGUCCGACGAUCUGUAUGAGACCAUACCUCCAAGUCAUCAACCUGUCUGCCCUGGUUUGGAAAUCGAACUACAAAAGAGAGGUGUUUACCGCGGAAUGCUCUCGACAUAGGGAGAAUUGUUCUUUCCUCAUGCAACAGAGGAUUGAGCAUCA
# B6: chr1:39494447:39494448:+_ENSG00000168653_ENST00000372967|hu_mus|hu_hu_hu_mus_False|18_38 (ssRNA)
# RNA: GGGAGUUCUACAGUCCGACGAUCGCACCGAGCGGCGUUCUUAUAGGGCUGUUCUGCGCUUAGGAACAUAAAGUGCCGGUCCAGGCUGAUGCCCAGCCUUUUCUGGAUGUCAAGGAAAGGCAUGGCCCUGCAGUGCCCUUGUCACAACAGAGGAUUGAGCAUCA
# B7: 54592465_54592585_3431_3pUTR_ENSMUSG00000005225_ENSMUST00000119706|mouse|control|control (ssRNA)
# RNA: GGGAGUUCUACAGUCCGACGAUCUUGCUUGGCUUAAAAUUUUAUUACAAGUGUUUUUAAGAGGCAAGGUCUUGCUAUGUUGUUCAGGUUAAUCUCCAAAUCUUGGGCUCAAAUAAUACUUUACUCUCAUACUUCUGGGUAGCUCAACAGAGGAUUGAGCAUCA
# B8: chr1:34870196:34870197:-_ENSMUSG00000037503_ENSMUST00000047534|mus_mus|FALSE|FALSE (ssRNA)
# RNA: GGGAGUUCUACAGUCCGACGAUCUGAGCCCAUCUACUCAUCAGAUUGCAUAAAAAAUUAAAACAGUAUGAAUUUACAUCUAAUUGAACUGGCUUGGGAUGGACAGUCUGCCCGUUCCUUUGUUUUGACACAUAAGUUCCAUGACAACAGAGGAUUGAGCAUCA
# B9: chr4:56294251:56294252:-_ENSG00000134852_ENST00000309964|hu_hu|FALSE|FALSE (ssRNA)
# RNA: GGGAGUUCUACAGUCCGACGAUCAACAUAGCACUGAGGUAUUUUUUAUUUUUAAAAUUGAAGGAAACAAAGUCUGGAUCUAAUUAUUUUUACAUUUACAAAAACUGCUACUGCUUGGCUCUUUUGCUAUAAGUUUAGGUUCUGCAACAGAGGAUUGAGCAUCA
# B10: chr4:56294251:56294252:-_ENSG00000134852_ENST00000309964|hu_hu|motif|central (ssRNA)
# RNA: B9 RNA with U80G, A81G
# B11: chrX:41000244:41000245:+_ENSG00000124486_ENST00000378308|hu_mus|motif|central (ssRNA)
# RNA: GGGAGUUCUACAGUCCGACGAUCUGCUUCUUUCUUCAGCUCUUCAUCAGUUAAGUUUUCUAAAAACUGUGGAACCAUUUCGGUUAUUGGAAGAAAGUACUUUUUCACUGUGUGAAGAGUAAGAAACUCAUAGCACUGUCCAAACAACAGAGGAUUGAGCAUCA
# B12: chr1:34870196:34870197:-_ENSMUSG00000037503_ENSMUST00000047534|mus_mus|motif|central (ssRNA)
# RNA: B8 RNA with U80G, A81G
# B13: chr4:17845017:17845018:+_ENSG00000109805_ENST00000514176|hu_mus|hu_hu_hu_mus_False|48_58 (ssRNA)
# RNA: GGGAGUUCUACAGUCCGACGAUCGCUCUCUUAACUUGUAUCUUCAUUAAGGAACUCUGCAAGGUUAAGUUUACUUUUUCUAGUGCUGCGGUUUUGGGCUCGUCUGGGUAAUCUCAUCUUCAUUUCUGAUGGUGGUUCAUGAUCCAACAGAGGAUUGAGCAUCA
# B14: chr6:114281168:114281169:-_ENSG00000196591_ENST00000368632|hu_hu|hu_hu_hu_mus_True|1_18 (ssRNA)
# RNA: GGGAGUUCUACAGUCCGACGAUCUUCCAUUUUUCGGUAUAAACCAUAAUUUAGCAGCAAGUUAUGAGUCAUCCGGAUUCUAUGAGGCUUCAUGGGAUGACCCUGGCCAUAAUAAUAAUUUCCAAUAUCACCAUCAUACUAGAACAACAGAGGAUUGAGCAUCA
# B15: 83260623_83262902_554_CDS_ENSMUSG00000031715_ENSMUST00000043359|mouse|control|control (ssRNA)
# RNA: GGGAGUUCUACAGUCCGACGAUCUUCUUUUUGCUUUCCAGGUGAUCCAUGAUCAAAUACUUCCUCCAUCUCGGUGUCCGCGGGGCCCGAGCCCGCAGCACACGGAGCCGCGGGCGCCGCGCCGCCCUCGGGGCCGCCUUUGUUCAACAGAGGAUUGAGCAUCA
# B16: chr4:86222814:86222815:+_ENSMUSG00000070934_ENSMUST00000091064|mus_mus|FALSE|FALSE (ssRNA)
# RNA: GGGAGUUCUACAGUCCGACGAUCGAAUAUUAAAGACAAAUGAUGCAAAAAAAAAAAAAACACCGUAAUUCAGCAUUUUACUAAAGAGCAUUUGGCAUUAUUUCAACGCAUGAGGAGGCUGUGCUUGGGCCCAUCUACUCUUUCCAACAGAGGAUUGAGCAUCA
# B17: chr6:40197388:40197389:+_ENSMUSG00000057716_ENSMUST00000061740|mus_mus|mus_mus_mus_hu_False|68_78 (ssRNA)
# RNA: GGGAGUUCUACAGUCCGACGAUCGAGACACUGGGGUGGAUUUAUUCCACCUCUGUUUGCUAGCCUCUAAGAUAGAUUGUUAUUUUGGGAUUCAUGGCCUUGAAUAUCAAGAGGGAAAGGAAGAGGAUGGAAAGAGUCAAGAGUCAACAGAGGAUUGAGCAUCA
# B18: 52238803_52238923_934_CDS_ENSG00000023330_ENST00000469224|human|control|control (ssRNA)
# RNA: GGGAGUUCUACAGUCCGACGAUCCCCACACACCCGUGGGUGGCGACUCAUUCCUAGGUAGUCAUUACUGCACCAGACUGACACUUGCUUUUUGGUGAUGAGGGAGUCUGAAUAGUCAUCUGCCAUGGGGAAGAUGUGUGCUCGCAACAGAGGAUUGAGCAUCA
# B19: 14029136_14029256_1416_CDS_ENSG00000175595_ENST00000311895|human|control|control (ssRNA)
# RNA: GGGAGUUCUACAGUCCGACGAUCUUUUUUCUUUUUGAGGGUUCUUUCUUUGGUAGAAGCCCGUUCUUUGUUUUGGGGGUCUUUAGGUCUUUUGUGAGAUUUCCUAAUUCUCUUUGAACUGUCUUCCUUCCUAAAUUUCAUCCACAACAGAGGAUUGAGCAUCA
# B20: 80201405_80202562_482_3pUTR_ENSMUSG00000017421_ENSMUST00000017567|mouse|control|control (ssRNA)
# RNA: GGGAGUUCUACAGUCCGACGAUCCUGUGGCUGAAAGGAAGUUGAGGCUGCAGAUUCAUCAUCAUCAUAUUCAUCAGAAUCAUCUUGUUGUUUCUUUUUCUGACUCUCUUGUGUUUUCUGUUCAAGAAGUCGCCGUCUUUCAUCCAACAGAGGAUUGAGCAUCA
# B21: chr19:37063429:37063430:+_ENSMUSG00000040565_ENSMUST00000099494|mus_mus|FALSE|FALSE (ssRNA)
# RNA: GGGAGUUCUACAGUCCGACGAUCCAUAGCAUCCCAAAGAUGUGGCAACUUCACUGCCAUUUCAGCACCAAAAUGCUUCACUAUAGUUGUUAAGGCAAAUUCAGCUCCUCUCCGCUGUACCAGGUAAGGCUUCUGACCCUCAUCCAACAGAGGAUUGAGCAUCA
# B22: chr19:7991675:7991676:-_ENSG00000104980_ENST00000595831|hu_mus|motif|central (ssRNA)
# RNA: GGGAGUUCUACAGUCCGACGAUCAUGUACAGGAAGUAAGAGCACUGAUUUAAAAACAAAAACAAAACAAAACAAAAGGACCGGAAGUGGCUUGGAAGGCAAUGCCAGUGGACUACUUAGAACAGCAGGCCAGGCCUCACCCGACAACAGAGGAUUGAGCAUCA
# B23: chr19:7991675:7991676:-_ENSG00000104980_ENST00000595831|hu_mus|FALSE|FALSE (ssRNA)
# RNA: B22 RNA with G82U, G83A
# B24: chr4:95690885:95690886:+_ENSMUSG00000028572_ENSMUST00000156910|mus_mus|mus_mus_mus_hu_False|1_8 (ssRNA)
# RNA: GGGAGUUCUACAGUCCGACGAUCUUUAGAAAAUGUUAAAUACCAUGCUAAAAUAUUUUCAAAGGCUUAUUUUAUUUUACCAGAAGUCACAGGCAAGCAGACACUACAAGAAUAUAUGAAAAUGAAACAACAGUGUAAAAUGUACAACAGAGGAUUGAGCAUCA
# B25: chr6:30692278:30692279:+_ENSG00000196230_ENST00000327892|hu_hu|FALSE|FALSE (ssRNA)
# RNA: GGGAGUUCUACAGUCCGACGAUCCCAGAGUGGAAAGAGAGAGGAGACAUUCAACAAACAAGUAUUUAUUGAGCGCCUACUAUGUGCCAGGCACUGUUCUAGACCCCCCCCAGAAGAAAAAACAAAAAACAAGAUAGAGGCAGCCAACAGAGGAUUGAGCAUCA
# B26: chr5:136386232:136386233:-_ENSMUSG00000051391_ENSMUST00000055808|mus_hu|FALSE|FALSE (ssRNA)
# RNA: GGGAGUUCUACAGUCCGACGAUCAAGUACACAAUCGAUGGCUUGAUGUUACAUAUGGCUGUAAUGUAGAAAUACUGUAAACUGCAAUUUAGUGUUAAUACUGUCAACUAAUCAGAGACUUCGGAAAACUGGCAAGGCCUAAACCAACAGAGGAUUGAGCAUCA
# Molecular target: T1, UNK ZnF1-3
# Assay: nsRBNS (natural sequence RNA bind-n-seq); RBNS binding buffer (assumed for nsRBNS): 25 mM Tris pH 7.5, 150 mM KCl, 3 mM MgCl2, 0.01% Triton X-100, 500 ug/ml BSA, 20 U/ml SUPERase-In, 4 C; UNK is unkempt and MSI1 is Musashi-1; names of the RNAs are library labels; protein concentration not given here; high values mean tight binding
row,Binder,binding signal [enrichment R]
1,B1,1.15
2,B2,0.624
3,B3,0.726
4,B4,0.7
5,B5,1.07
6,B6,0.685
7,B7,1.3
8,B8,1.33
9,B9,4.1
10,B10,3.76
11,B11,0.545
12,B12,1.36
13,B13,0.378
14,B14,1
15,B15,0.826
16,B16,1.67
17,B17,1.33
18,B18,1.04
19,B19,0.174
20,B20,0.524
21,B21,0.992
22,B22,5.15
23,B23,5.35
24,B24,1.97
25,B25,2.28
26,B26,1.26
